Shown are actives, neighbours in structure and some others; about 21% of the full set was active somewhere.
SARS PLP yeast: qHTS of Yeast-based Assay for SARS-CoV PLP | S. cerevisiae expressing SARS-CoV PLpro, growth rescue | Potency, µM (series often up to 32.9 µM), hits mostly activators | actives 0.19% (n = 330,000) | AID 485353, 2010; also: nearly all actives have a fitted effect of over 55% in size
Shiga inhibitor: A qHTS for Small Molecule Inhibitors of Shiga Toxin | Vero cells, Shiga toxin protein synthesis inhibition reporter | inhibition, % at 38.7 µM | actives 9.2% (n = 290,000) | AID 2315, 2010; in the data active = inhibition mostly above about 28%, no sharp cut-off; inactive = mostly below about 43%
Pf growth 48h: Primary qHTS for delayed death inhibitors of the malarial parasite plastid, 48 hour incubation | P. falciparum luciferase growth in erythrocytes, 48 h | Potency, µM (titrated, usually from 28.7 µM), hits mostly inhibitors | actives 5.9% (n = 310,000) | AID 504832, 2011; active = well fitted inhibition curve with a large enough effect; inconclusive = small, poorly fitted or top-dose-only effect, or another doubt; inactive = no such curve, though single readings can be large or run the other way
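A one-generation exposure of luciferase-tagged malaria parasites in RPMI 1640/Albumax erythrocyte culture, 37 C and 5% CO2. Inhibition is inferred from decreased luminescence after adding detection reagent.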
Pf growth 96h: Primary qHTS for delayed death inhibitors of the malarial parasite plastid, 96 hour incubation; P. falciparum luciferase reporter growth, 96 h; actives 6.9% (n = 320,000); Potency, µM (top dose mostly 28.7 µM), actives largely listed as inhibitors; active = well fitted inhibition curve with a large enough effect; inconclusive = small, poorly fitted or top-dose-only effect, or another doubt; inactive = no such curve, though single readings can be large or run the other way
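Two-generation exposure (96 h) targets delayed-death phenotype. Reporter parasites carrying integrated firefly luciferase, in red cells at 2% hematocrit and 0.05% parasitemia final, kept at 37 C, 5% CO2; luminescence loss indicates inhibition.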
NS1 function inh: qHTS Assay for Inhibitors of Influenza NS1 Protein Function. Potency, µM (titrated, usually from 46.1 µM). actives 0.4% (n = 270,000); also: actives are rising curves; nearly all actives have a fitted effect of over 50% in size
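S. cerevisiae expressing influenza A NS1, grown in glucose, washed, then diluted 1:100 into pH 6.0 -URA galactose medium with 23 nl compound. Growth recovery read as OD600; NS1-free strain serves as control.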
Cycloheximide cs: Cycloheximide Counterscreen for Small Molecule Inhibitors of Shiga Toxin; actives 12% (n = 300,000); cell reporter, cycloheximide protein synthesis inhibition counterscreen; AID 2314, 2010; max response, %; in the data active = max response mostly above about 13%, no sharp cut-off; inactive = mostly below about 14%; also: read at 38.3 µM for the half of the compounds with a filed dose
Large screens that a line does not name were inactive. Unless noted, calls follow the shape of the full dose curve.

COC(CN(C(=O)CCl)C(C(=O)NC1CCCCC1)c1ccc(Cl)cc1)OC (stereo unspecified)	Pf growth 48h inconclusive, Pf growth 96h 2.9µM
CCC(=O)NC(c1ccc([N+](=O)[O-])cc1)c1c(O)ccc2ccccc12 (stereo unspecified)	Pf growth 48h 4.1µM, Pf growth 96h inconclusive
Cn1c(COc2ccccc2)nnc1SCC(=O)Nc1ccc(N2CCOCC2)cc1	Pf growth 48h inconclusive
CCN(CC(=O)NCc1cccs1)C(=O)/C=C/c1cc(OC)c(OC)c(OC)c1	none (no result: Shiga inhibitor, NS1 function inh, Cycloheximide cs)
CC(=O)N(/N=C/c1ccc([N+](=O)[O-])o1)c1nc2ccccc2c(=O)n1-c1ccccc1	none
CC1CCCC(N2C(=O)NC(NC(=O)c3ccco3)(C(F)(F)F)C2=O)C1C (stereo unspecified)	none
CC(=O)c1cccc(NC(=O)COC(=O)c2cccs2)c1	Shiga inhibitor 69, Cycloheximide cs 59 (no result: NS1 function inh)
Cc1cc2c(=O)n(Cc3ccco3)c(SCC(=O)c3ccc(Cl)s3)nc2s1	Pf growth 48h 5.86µM, Cycloheximide cs 16.3
CC(C)Cn1c(N)c(C(=O)CSc2nc3ncc(Cl)cc3[nH]2)c(=O)n(C)c1=O	Pf growth 48h inconclusive, Pf growth 96h 10µM (no result: Shiga inhibitor, NS1 function inh, Cycloheximide cs)
CCNC(=O)/C(C#N)=C/c1c(N2CCN(C)CC2)nc2c(C)cccn2c1=O	none
Cc1noc(C)c1COc1ccc(C(=O)OCC(=O)Nc2ccc3c(c2)OCO3)cc1	none
CCN(CC)c1ccc(NC(=O)COC(=O)c2cccs2)cc1	Shiga inhibitor 55, Cycloheximide cs 44 (no result: Pf growth 48h)
COc1ccc(OC)c(-c2csc(NC(=O)c3ccc4c(c3)OCO4)n2)c1	Shiga inhibitor 63, Cycloheximide cs 18 (no result: NS1 function inh)
COc1ccc(OC)c(NCc2cccn2-c2nnc(N3CCC(C)CC3)s2)c1	Shiga inhibitor 69, Cycloheximide cs 31 (no result: SARS PLP yeast, Pf growth 48h, Pf growth 96h, NS1 function inh)
CC(C)CN(C(=O)COC(=O)C12CC3CC(CC(Cl)(C3)C1)C2)c1c(N)n(Cc2ccccc2)c(=O)[nH]c1=O	Pf growth 48h 4.7µM, Pf growth 96h inconclusive (no result: Shiga inhibitor, NS1 function inh, Cycloheximide cs)
COc1ccc(NC(=O)N2CCc3ccccc3C2)cc1OC	Pf growth 96h inconclusive
Cc1noc(C)c1COC(=O)c1cccnc1SCC(=O)Nc1ccc2c(c1)OCO2	Pf growth 48h inconclusive, Pf growth 96h 9.28µM
COc1ccc(C(=O)CC(=O)C(=O)Nc2ccc(OC)c(Cl)c2)cc1	Cycloheximide cs 17 (no result: Pf growth 48h)
COc1ccc(-n2c(SCC(=O)NNC(=O)c3ccccc3C)nnc2-c2ccncc2)cc1	Pf growth 48h inconclusive
COc1ccccc1NC(=O)CCCN1C(=O)C2CC=CCC2C1=O (stereo unspecified)	Pf growth 96h 6.57µM
COc1ccc(/C=N/NC(=O)CNC(=O)c2ccncc2)cc1OC	Pf growth 96h inconclusive
CCC(=O)Nc1ccccc1C(=O)OCC(=O)c1cccc2ccccc12	none
CCOCCCNC(=O)c1ccc2c(c1)N=C(CC)c1cc(Br)ccc1S2	Pf growth 48h 4.1µM, Pf growth 96h inconclusive (no result: NS1 function inh)
COc1ccc2cc3cc(C(=O)N4CC(C)CC(C)C4)oc3nc2c1 (stereo unspecified)	Pf growth 48h inconclusive
COc1cccc(NC(=O)N2CCCC(C(=O)Nc3ccccc3OC)C2)c1 (stereo unspecified)	none
COc1cc(/C=N/N2C(C)CCCC2C)cc(Br)c1O (stereo unspecified)	none (no result: NS1 function inh)
COc1ccc(OC)c(/C=N/Nc2nncn2/N=C/c2cc(OC)ccc2OC)c1	Pf growth 96h inconclusive
Cc1ccc(CCNC(=O)CN(C)S(=O)(=O)c2ccc3c(c2)n(C)c(=O)c(=O)n3C)cc1	Pf growth 48h inconclusive, Pf growth 96h 9.3µM
Cc1ccc(NC(=S)NC2CCCC2)cc1C	Shiga inhibitor active, Cycloheximide cs 49
CSCCC1COC(c2cccs2)=N1 (stereo unspecified)	Shiga inhibitor 65.4, Pf growth 96h inconclusive, Cycloheximide cs 38.8 (no result: NS1 function inh)
CC(C)(C)N(Cc1ccccc1)C(=O)COC(=O)C1=NN(c2ccccc2)C(=O)CC1	none (no result: Shiga inhibitor, NS1 function inh, Cycloheximide cs)
O=C(CNc1ccccc1C(=O)O)c1ccccc1	Cycloheximide cs 18
COc1ccc2oc(C(=O)OCC(=O)N3C(C)CCCC3C)c(C)c2c1 (stereo unspecified)	Shiga inhibitor 62.6, Cycloheximide cs 36.7
COc1ccccc1CCNC(=O)C(=O)NCC1OCCN1C(=O)c1ccc(Cl)cc1 (stereo unspecified)	Pf growth 48h inconclusive
CSc1ncccc1C(=O)Nc1nc(C(C)(C)C)cs1	Shiga inhibitor 18, Cycloheximide cs 21
Cc1ccc(S(=O)(=O)c2nc(S(C)(=O)=O)sc2N2CCC(C(N)=O)CC2)cc1	Pf growth 48h inconclusive, Pf growth 96h 8.3µM
CCOC(=O)c1c(S(=O)(=O)NCC2CCN(Cc3cccc(F)c3)CC2)c(C)n(C)c1C	none
CCN(CC)S(=O)(=O)c1ccc(N2CCCC2)c(C(=O)OCC(=O)/C(C#N)=C(\C)N)c1	Pf growth 48h 9.3µM
O=S(=O)(Nc1cccc(S(=O)(=O)N2CCCC2)c1)c1ccc(Cl)s1	none (no result: Shiga inhibitor, NS1 function inh, Cycloheximide cs)
COc1ccc(/C(C)=N/NC2=NCCN2)cc1Cl	Pf growth 48h 4.7µM, Pf growth 96h 3.7µM
CSc1ncccc1C(=O)OCC(=O)Nc1ccc2c(c1)CCC2	none (no result: Shiga inhibitor, NS1 function inh, Cycloheximide cs)
COc1ccc(C(O)(C(C)C)C(CN2CCOCC2)c2ccccc2)cc1 (stereo unspecified)	Pf growth 48h inconclusive
CC(C)(C)OC(=O)NCCCC[C@@H](C(=O)N1CCN(C(=O)OC(C)(C)C)CC1)n1cc(CCC(=O)O)nn1	none
CCc1ccccc1NC(=O)CCN1C(=O)C2CC=CCC2C1=O (stereo unspecified)	Pf growth 96h 11.7µM
CSc1c(CC(=O)NCCCO)n(Cc2ccccc2)c2ccccc12	Pf growth 96h 9.28µM
O=C(CNC(=O)c1ccccc1Cl)c1ccccc1	Shiga inhibitor 65, Pf growth 96h inconclusive, Cycloheximide cs 50
Cc1ccccc1NS(=O)(=O)c1cc2c3c(c1)CC(=O)N3CCC2	Pf growth 48h 13.1µM
Nn1c(SCC(=O)NCC2CCCO2)nnc1-c1ccco1 (stereo unspecified)	none (no result: Shiga inhibitor, Pf growth 48h, Pf growth 96h, NS1 function inh, Cycloheximide cs)
CCC(C)(C(=O)NC1CCCC1)N(C(=O)CC1NC(=O)NC1=O)c1ccc(C)cc1 (stereo unspecified)	Pf growth 96h inconclusive
O=C1/C(=C/c2cccs2)NC(=S)N1C1CC1	Shiga inhibitor active
CC1(C(=O)NCc2ccc(Cl)c(Cl)c2)Oc2ccccc2NC1=O (stereo unspecified)	Pf growth 48h inconclusive, Pf growth 96h inconclusive (no result: NS1 function inh)
CC(C)Cn1nc(C(=O)Nc2cccc(S(=O)(=O)N3CCCC3)c2)c2ccccc2c1=O	Pf growth 48h 12µM, Pf growth 96h 9.3µM (no result: Shiga inhibitor, NS1 function inh, Cycloheximide cs)
Cc1onc(-c2ccccc2Cl)c1C(=O)N(C)Cc1ccccc1	none
O=C(C1=NN(c2ccccc2)C(=O)CC1)N1CCc2ccccc2C1	none
O=C(/C=C/c1ccco1)c1ccc(O)cc1	Cycloheximide cs 38
COc1ccc(N=Cc2nc(-c3ccccc3)oc2OC(C)=O)cc1	none
O=C(CN(C(=O)c1ccc(Cl)cc1)C1CCCCC1)Nc1ccc(Cl)c([N+](=O)[O-])c1	Pf growth 48h inconclusive, Pf growth 96h 9.3µM
CC(C)Oc1ccccc1/C=N/NC(=O)c1ccccc1Cl	Cycloheximide cs 12
Cc1ccc(NC(=O)C2OCCc3ccccc32)cc1C (stereo unspecified)	Shiga inhibitor 100.3, Cycloheximide cs 36.5
CCCCc1cn([C@@H](CCCCNC(=O)OC(C)(C)C)C(=O)N2CCN(C(=O)OC(C)(C)C)CC2)nn1	Pf growth 48h 15µM, Pf growth 96h 10µM

High-throughput results from PubChem.
